Test results from ChEMBL document CHEMBL3433997, “St. Jude Leishmania screening dataset” (2016).

Key:
Type in all cases: functional
[1] = biological target: Solute carrier family 2, facilitated glucose transporter member 1 (Homo sapiens) (UniProt P11166); assay: ST_JUDE_LEISH: Cytotoxicity at 2uM final concentration against transgenic Leishmania Mexicana promastigotes LmGLUT1 that are glucose transport deficient and complemented with the human glucose transporter GLUT1. Activity is measured by DNA content using SYBR green in vitro
Solute carrier family 2, facilitated glucose transporter member 1 (Homo sapiens), sequence (P11166 whole entry): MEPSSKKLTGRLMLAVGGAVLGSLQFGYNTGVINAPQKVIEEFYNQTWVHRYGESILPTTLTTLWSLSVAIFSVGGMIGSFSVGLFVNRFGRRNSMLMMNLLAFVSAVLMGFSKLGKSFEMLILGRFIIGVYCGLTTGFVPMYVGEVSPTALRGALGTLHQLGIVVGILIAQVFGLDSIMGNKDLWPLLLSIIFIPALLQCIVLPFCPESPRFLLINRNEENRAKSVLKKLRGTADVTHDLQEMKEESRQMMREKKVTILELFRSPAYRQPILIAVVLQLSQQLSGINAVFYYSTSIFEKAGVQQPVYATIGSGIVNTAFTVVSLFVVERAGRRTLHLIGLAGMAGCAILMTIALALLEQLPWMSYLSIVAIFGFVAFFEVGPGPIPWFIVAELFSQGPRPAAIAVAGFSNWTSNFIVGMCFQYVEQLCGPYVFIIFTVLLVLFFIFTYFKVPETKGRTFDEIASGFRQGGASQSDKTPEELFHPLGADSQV

[2] = biological target: Hexose transporter 1 (Plasmodium falciparum) (UniProt O97467); assay: ST_JUDE_LEISH: Cytotoxicity at 2uM final concentration against transgenic Leishmania Mexicana promastigotes LmPfHT that are glucose transport deficient and complemented with the Plasmodium falciparum hexose transporter. Activity is measured by DNA content using SYBR green in vitro
[3] = biological target: Glucose transporter (Leishmania mexicana) (UniProt O61059); assay: ST_JUDE_LEISH: Cytotoxicity at 2uM final concentration against transgenic Leishmania Mexicana promastigotes LmGT2 that are glucose transport deficient and complemented with the L. Mexicana glucose transporter 2. Activity is measured by DNA content using SYBR green in vitro

| SMILES | inhibition [1] | inhibition [2] | inhibition [3] |
| --- | --- | --- | --- |
| CCN(CCO)Cc1ccc(-c2ccc(NS(=O)(=O)c3cccc4cccnc34)cc2)cc1 | 89.5% | 95.5% | 92.4% |
| Cc1nnc2c(NC(=O)NC(C)C)cc3cc(-c4ccc(CN5CCCCC5)cc4)ccc3n12 | 56% | 10.5% | 11% |
| COC(=O)c1cc(NC(=O)Nc2ccc(Cn3ncc(N4CCCNCC4)c(Cl)c3=O)cc2)cc(C(=O)OC)c1 | 0.7% | 1.45% | 1.92% |
| Cc1ccccc1Nc1cc(Nc2ccccc2C)c2ccccc2n1 | 42.9% | 42.2% | 16.1% |
| Cc1nc(C)c(C2CCC(c3ccc(Cl)cc3)CC2)c(O)c1Cl (stereo not drawn) | 5.98% | 56.3% | -0.48% |
| N#Cc1cccc(CN2CCCN(Cc3ccc(C(=O)Nc4ccc(Cl)cc4)cc3)CC2)c1 | 4.41% | 5.4% | -0.06% |
| Cc1cc(=O)c2cc(-c3ccc(OC(F)(F)F)cc3)ccc2[nH]1 | -2.2% | 0.49% | -0.86% |
| CN(C)CCN(C)Cc1ccc(-c2cccc(NC(=O)c3ccc(Cl)cc3)c2)cc1 | 4.75% | 2.96% | 1.03% |
| Cc1cccc(C)c1CNc1ccnc2cc(Br)ccc12 | 9.73% | 8.34% | 5.92% |
| COc1ccccc1C1CC(c2ccc(C)cc2)=NN1C(=O)c1ccccc1 (stereo not drawn) | 8.25% | 8.06% | 5.66% |
| COc1ccc2nccc([C@@H](O)CN3CCC(NC(=O)C(c4cc5ccccc5s4)N4CC(C)OC(C)C4)CC3)c2c1 (stereo partly drawn) | 4.19% | 2.81% | 3.57% |
| CC(=O)Nc1cccc(C(=O)Nc2cccc(-c3cccc(-c4nc5ccccc5[nH]4)c3)c2)c1 | 16.4% | 15.5% | 17.4% |
| O=C1OC(c2ccccc2)(c2ccccc2)CN1CC1CCN(Cc2ccc(O)c(Cl)c2)CC1 | 70% | 70.4% | 32.2% |
| CCCCN(Cc1cccc(C(F)(F)F)c1Cl)c1ccc(C(O)(C(F)(F)F)C(F)(F)F)cc1 | 7.39% | 6.7% | 6.39% |
| Cc1c(CNCCCNc2nc3ccccc3[nH]2)sc(C(F)F)c1Br | 3.07% | 0.8% | 1.17% |
| COCCCC1C(=O)OC2CCCC21 (stereo not drawn) | 0.19% | 3.28% | 2.52% |

| SMILES | inhibition [1] | inhibition [2] | inhibition [3] |
| --- | --- | --- | --- |
| Oc1ccc2nc(NCCCc3ccccc3)nc(NCCCc3ccccc3)c2c1 | 28.4% | 20.7% | 11.1% |
| CCC(=O)NC(c1ccco1)c1cc(Cl)c2cccnc2c1O (stereo not drawn) | 12.9% | 12.3% | 10.7% |
| O=C(/C=C/c1ccc(C(F)(F)F)cc1)N1CCC(CCN2CCC(c3c[nH]c4ccccc34)CC2)CC1 | 16.8% | 9.28% | 3.39% |
| Cc1cccc2nc(-c3ccc(-c4ccc(CN5CCC(N)C5)cc4)s3)[nH]c12 (stereo not drawn) | -3.3% | 0.94% | -2.11% |
| C=CCC(C)n1ncc2c3c(N)nc(N)nc3ccc21 (stereo not drawn) | 2.58% | -0.39% | -0.24% |
| CO/C(=C\C=C\c1cc2cc(Cl)c(Cl)cc2[nH]1)C(=O)NCC(C)(C)CN(C)C | -1.89% | 2.21% | 1.65% |
| CCc1ccc(CN2CCC(NC(=O)c3ccc(-c4ccccc4F)s3)CC2)cc1 | 0.37% | 0.03% | -5.91% |
| COc1cc2[nH]c(-c3ccc(O)cc3)c(C)c(=O)c2c(OC)c1OC | 2.67% | 0.09% | -2.9% |
| CC(C)c1ccc(CN2CCC(NC(=O)c3ccc(-c4ccccc4F)s3)CC2)cc1 | 0.51% | 0.39% | -1.39% |
| COc1ccc(CCN(C)CCCOc2ccc(NC(=O)COc3cccc4sc5ccccc5c(=O)c34)cc2)cc1OC | -2.54% | -2.87% | -0.2% |
| CCNc1cc(C(=O)N[C@@H](Cc2ccccc2)[C@H](O)CNC(C)(C)Cc2ccccc2)cc(N2CCCC2=O)c1 | 3.58% | 0.61% | 0.81% |
| COc1ccc(-c2ccc(NC(=O)c3cccc(Cl)c3)cc2)cc1CN(C)CCO | 1.99% | 0.94% | -1.71% |
| CC(C)c1ccc(CN2CCCCC(NC(=O)c3cc(-c4cccc(F)c4)cs3)C2)cc1 (stereo not drawn) | -2.71% | 3% | 0.54% |
| CC(C)c1cc(Oc2c(I)cc(CCCc3ncc[nH]3)cc2I)ccc1O | 9.35% | 9.42% | 6.8% |
| CC[C@H](C)CNC(=O)c1cccc(-c2ccc(CN3CCC(N4CCCC4)CC3)cc2)n1 | 2.3% | 0.54% | 1.28% |
